# This is part of a sample that, as a whole, favours compounds with a hit. Of some 79,000 tested, about 15% had one in any assay. Unmarked numbers belong to inactive results. Active and inactive are the calls of the source. No stated cut-off is given here; in the data, active means growth inhibition above about 70%; inactive means the rest.
# Assays:
# [1] = NCI Yeast Anticancer Drug Screen. Data for the rad50 strain (AID 155);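 further: 0% = growth of vehicle-only cultures of the same strain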; conditions: S. cerevisiae rad50 strain growth inhibition, active compounds read high
# Method in brief: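 Relative growth inhibition (compound vs vehicle) was measured in yeast with a defined repair-gene alteration.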
# [2] = NCI Yeast Anticancer Drug Screen. Data for the mec2-1 strain (AID 157); conditions: S. cerevisiae mec2-1 strain, active compounds read high
# Method in brief: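 Readout is yeast growth inhibition, normalised to vehicle-treated controls, in the mec2-1 strain exposed to compound.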
# [3] = NCI Yeast Anticancer Drug Screen. Data for the sgs1 mgt1 strain (AID 161);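 further: 0% = growth of cultures given vehicle only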; conditions: S. cerevisiae sgs1 mgt1 strain, active compounds read high
# Method in brief: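 Growth of a repair-deficient yeast mutant was monitored after compound treatment and expressed as inhibition relative to vehicle-treated cultures.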
# [4] = NCI Yeast Anticancer Drug Screen. Data for the cln2 rad14 strain (AID 165);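 further: 0% = growth equal to vehicle treated cultures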; conditions: S. cerevisiae cln2 rad14 strain, active compounds read high
# Method in brief: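 Relative to vehicle controls, growth inhibition of compound-treated cln2 rad14 yeast was recorded.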
# [5] = NCI Yeast Anticancer Drug Screen. Data for the bub3 strain (AID 167); conditions: S. cerevisiae bub3 mutant strain, active compounds read high
# Method in brief: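 Screening used yeast with an engineered genetic alteration affecting cell cycle control. Compound-exposed cultures were compared with vehicle cultures, and reduced growth was taken as inhibition.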
# [6] = NCI Yeast Anticancer Drug Screen. Data for the mlh1 rad18 strain (AID 175); conditions: S. cerevisiae mlh1 rad18 strain growth inhibition, active compounds read high
# Method in brief: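 Test agents were incubated with a yeast strain of defined genotype (DNA damage repair defect). Inhibition of growth was derived by comparison with vehicle-exposed cultures.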
# [7] = at 5.0 µM (retest, dose inferred, filed as 0.5)
# [8] = at 50.0 µM (retest, dose inferred, filed as 5.0)
Structure (SMILES),"growth inhibition [1, 7]","growth inhibition [1, 8]",growth inhibition ([1]; at 50.0 µM),"growth inhibition [2, 7]","growth inhibition [2, 8]",growth inhibition ([2]; at 50.0 µM),"growth inhibition [3, 7]","growth inhibition [3, 8]",growth inhibition ([3]; at 50.0 µM),"growth inhibition [4, 7]","growth inhibition [4, 8]",growth inhibition ([4]; at 50.0 µM),"growth inhibition [5, 7]","growth inhibition [5, 8]",growth inhibition ([5]; at 50.0 µM),"growth inhibition [6, 7]","growth inhibition [6, 8]",growth inhibition ([6]; at 50.0 µM)
O=C(O)C1C(c2ccccc2)=C1c1ccccc1,-7%,22%,73.8% (active),0%,7%,56.4%,10%,41%,59.6%,-44%,-3%,57.8%,-22%,7%,39.2%,-12%,12%,46.5%
CSS(=O)(=O)c1ccc(C)cc1,22%,99% (active),99.7% (active),22%,100% (active),99.7% (active),21%,100% (active),99.2% (active),-27%,99% (active),99.4% (active),18%,100% (active),99.5% (active),-10%,99% (active),99.5% (active)
CC1(C)C2CCC1(CS(=O)O)C(=O)C2.[Ag] (centres undefined),99% (active),99% (active),99.2% (active),100% (active),99% (active),99.5% (active),100% (active),99% (active),99.5% (active),99% (active),99% (active),98.7% (active),99% (active),99% (active),99.5% (active),100% (active),99% (active),99.6% (active)
N#Cc1c(-c2ccc(Cl)c(Cl)c2)c(-c2ccc(Cl)c(Cl)c2)nn(CC(=O)O)c1=O,-2%,98% (active),38.1%,-2%,100% (active),46.6%,2%,98% (active),50.7%,-3%,99% (active),14.3%,-3%,99% (active),34.2%,0%,99% (active),69.1%
O=CC1(c2ccc(Cl)cc2)NC(=O)NC1=O (centres undefined),-1%,1%,3.45%,-1%,-3%,-1.7%,2%,2%,-9.45%,3%,-14%,83% (active),-1%,-1%,-10.3%,-5%,-4%,3.35%
C[C@H](CCC1=NCCN1)[C@H]1CC[C@H]2[C@@H]3[C@H](O)C[C@@H]4C[C@H](O)CC[C@]4(C)[C@H]3CC[C@]12C,-19%,99% (active),91.5% (active),-2%,100% (active),93% (active),3%,100% (active),91.7% (active),-6%,99% (active),91% (active),0%,99% (active),91.6% (active),4%,99% (active),91% (active)
Fc1ccc2c(c1)Nc1cc(F)cc(F)c1S2,-4%,54%,2.7%,-5%,12%,-2%,-4%,36%,65.7%,0%,1%,2.75%,-3%,5%,40.8%,-6%,48%,21.5%
c1cc(CCSSCCc2ccncc2)ccn1,7%,89% (active),27.5%,1%,87% (active),50.9%,-1%,79% (active),33.5%,4%,42%,72.8% (active),1%,98% (active),38.4%,2%,92% (active),30.3%
Oc1cccc(-c2nc(-c3ccccc3)c(-c3ccccc3)[nH]2)c1,57%,58%,98.5% (active),-2%,22%,98.8% (active),29%,69%,53.1%,8%,22%,99.2% (active),32%,43%,98.8% (active),29%,43%,98.5% (active)
CC(=O)N(C1=CC(=O)c2ccccc2C1=O)c1ccc(C)cc1,16%,99% (active),98.4% (active),31%,97% (active),69.2%,36%,93% (active),91.6% (active),5%,46%,57.3%,37%,94% (active),93.5% (active),27%,97% (active),58.1%
CC(C)COC(=O)c1ccc(NC(=O)CCl)cc1,0%,93% (active),62.1%,-1%,94% (active),29.9%,2%,95% (active),62.3%,-7%,95% (active),16.1%,0%,93% (active),10%,3%,92% (active),67.8%
CCN(CC)CCOc1ccc(/C(C#N)=C/c2ccc3ccccc3c2)cc1,38%,99% (active),99.5% (active),30%,99% (active),99.5% (active),73% (active),100% (active),99.2% (active),28%,99% (active),99.5% (active),53%,99% (active),99.4% (active),35%,99% (active),99.2% (active)
Cc1ccc(C)c(N2C(=O)C(=O)c3c(C)ccc(C)c32)c1,12%,96% (active),99% (active),13%,66%,99% (active),12%,98% (active),97.7% (active),27%,23%,89.8% (active),8%,10%,97.8% (active),14%,80% (active),98.8% (active)
Nc1ccc(N)c2c1C(=O)c1ccccc1C2=O,32%,72% (active),83.2% (active),-1%,11%,11.7%,2%,14%,24.6%,3%,3%,6.9%,0%,24%,31.3%,5%,22%,50.6%
CC(=O)/C(=C\c1c(Cl)cccc1Cl)C(=O)CCN(C)C,18%,99% (active),75.8% (active),17%,99% (active),70.5% (active),8%,99% (active),81.6% (active),25%,99% (active),41.2%,27%,99% (active),65.8%,16%,99% (active),67.9%
CCOC(=O)/C(=C\c1ccc(C)cc1)C(C)=O,19%,89% (active),91.1% (active),-19%,97% (active),91.8% (active),24%,95% (active),93.1% (active),5%,89% (active),84.7% (active),33%,98% (active),91.2% (active),22%,96% (active),90.7% (active)
CC(=O)N(N)c1ccccc1,8%,56%,57.5%,0%,42%,32.2%,4%,53%,33.3%,4%,51%,57.7%,7%,77% (active),87.8% (active),20%,87% (active),88.4% (active)
CC(=O)OCC1OC(n2ncc3c(Sc4c([N+](=O)[O-])ncn4C)ncnc32)C(OC(C)=O)C1OC(C)=O (centres undefined),23%,99% (active),99.3% (active),25%,100% (active),99.4% (active),47%,99% (active),99.5% (active),2%,99% (active),99.4% (active),16%,99% (active),99% (active),18%,99% (active),98.8% (active)

# From PubChem BioAssay (NCI)
